Assay outcomes as filed in PubChem BioAssay.
Rows were chosen to be rich in hits. Some 2.9% of all compounds tested hit in one or more screens of this group.
MEKK3 PB1 HTS: MEKK3-MEK5 PB1 interaction, increase or decrease | binding response (% of control), % at 10 µM | 290,000 tested, 1.4% active | Q99759 | bead-based flow cytometry, Alexa488-MEK5 binding to MEKK3; actives lie on both sides; 0 = blocked by unlabeled MEK5, 100 = vehicle;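 active = binding response more than 3 SD above or below the average of its plate-row segment, actives on both sides; inconclusive = wells at one plate position flagged as instrument error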;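 also: Alexa488 bead fluorescence after subtracting the streptavidin-only scavenger bead signal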
MEKK2mut PB1 HTS: signal of MEK5 binding to mutant human MEKK2 PB1 domain | percent response, % at 10 µM | AID 1530 | bead flow cytometry, Alexa488-MEK5 binding to MEKK2 mutant | 290,000 tested, 0.35% active; in the data active = percent response above about 24%, passing the limit was not always enough
FID counter: displaces DNA intercalator in HCV helicase counter-screen; DNA fluorescent intercalator displacement, fluorescence; inhibition, % at 7.9 µM; 290,000 tested, 0.17% active; in the data active = inhibition above about 37%;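 also: 0% = vehicle and 100% = reference compound; higher means more ethidium bromide displaced from hairpin DNA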
dFosB act: mouse delta FosB homodimer activation. P13346. purified delta FosB, TAMRA-CDK5 oligo fluorescence polarization; percent of positive-control signal above neutral wells. activation, % at 25 µM. 340,000 tested, 0.99% active;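 active = mean activation above about 17%, with every replicate also reaching it, limit read from the data, passing the limit was not always enough; inconclusive = only one of the two conditions met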
Target sequence (P13346 whole entry, looked up): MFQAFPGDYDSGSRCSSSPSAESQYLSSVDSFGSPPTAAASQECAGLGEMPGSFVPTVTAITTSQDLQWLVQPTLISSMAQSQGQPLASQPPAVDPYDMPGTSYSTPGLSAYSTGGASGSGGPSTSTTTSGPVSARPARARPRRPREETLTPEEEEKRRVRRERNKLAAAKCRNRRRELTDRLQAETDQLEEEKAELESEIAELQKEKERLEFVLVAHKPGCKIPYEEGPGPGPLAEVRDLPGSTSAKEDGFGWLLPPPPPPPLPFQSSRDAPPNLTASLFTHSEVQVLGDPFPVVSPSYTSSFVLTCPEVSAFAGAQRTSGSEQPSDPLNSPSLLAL
MEKK2wt PB1 HTS: raises or lowers MEK5 binding to wildtype human MEKK2 PB1 domain | bead flow cytometry, Alexa488-MEK5 binding to MEKK2 WT; actives lie on both sides | AID 1531 | binding response (% of control), % at 10 µM | 290,000 tested, 1.1% active | Q9Y2U5; in the data active = binding response below about 67% or above about 130%; inconclusive = no clear call, values can overlap the other calls; inactive = in between
MEKK2wt confirm: raises or lowers MEK5 binding to wildtype human MEKK2, retest; shares compounds with MEKK3 PB1 HTS; bead flow cytometry, Alexa488-MEK5 binding to MEKK2 WT; actives lie on both sides; binding response (% of control), % at 10 µM; 5,900 tested, 2.4% active; in the data active = binding response below about 16% or above about 210%; inactive = in between
MEKK2mut confirm: signal of MEK5 binding to mutant human MEKK2, retest; bead flow cytometry, Alexa488-MEK5 binding to MEKK2 mutant; 5,900 tested, 2% active; AID 1893; percent response, % at 10 µM; shares compounds with MEKK3 PB1 HTS; in the data active = percent response mostly above about 71%, no sharp cut-off; inactive = mostly below about 38%;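 also: higher means compound restores mutant binding toward wildtype level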
MEKK3-MEK5 inh: confirmation of inhibitors of MEK5 binding to human MEKK3; shares compounds with MEKK3 PB1 HTS; bead flow cytometry, Alexa488-MEK5 binding to MEKK3; hits give low values; binding response (% of control), % at 10 µM; 5,900 tested, 1.8% active; AID 1894;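 active = binding response below 72% of control, or above a set upper limit, though filed actives all read lower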;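 also: 100% = DMSO only wells and 0% = binding blocked by excess unlabeled MEK5; lower values mean stronger disruption of MEK5 binding to MEKK3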
Active calls of the source: *; ? = inconclusive; · = no result given; [ ] = another dose, or the depositor's remark.

SMILES | MEKK3 PB1 HTS | MEKK2mut PB1 HTS | FID counter | dFosB act | MEKK2wt PB1 HTS | MEKK2wt confirm | MEKK2mut confirm | MEKK3-MEK5 inh
CCOc1ccc(-c2nnc3ccc(SC(C)C)nn23)cc1 | 101.0 | -2.0 | -14.8 | -36.8 | 96.0 | · | · | ·
O=C(Nc1ccc(Cl)c(C(F)(F)F)c1)c1ccncc1 | 2.0*[inhibitor] | -46.0 | -11.3 | -5.2 | 5.0*[inhibitor] | 103.0 | -7.0 | 103.0
Cc1cc(N/N=C/c2ccc(F)cc2)nc(NCc2ccccc2)n1 | 100.0 | 9.0 | 8.0 | · | 130.0 | · | · | ·
CCOc1ccccc1NC(=O)c1cc(=O)[nH]c2ccc(S(=O)(=O)N3CCOCC3)cc12 | · | · | · | -1.0 | · | · | · | ·
COc1cc(CCCN2C(=S)NC[C@@H]2Cc2ccccc2)cc(OC)c1OC | 1.0*[inhibitor] | 2.0 | -34.1 | -1.5 | 0.0*[inhibitor] | 102.0 | 0.0 | 104.0
COc1ccc(-c2nc3c(c(=O)c4ccccc4n3C)c(=O)n2Cc2ccccc2)cc1 | 149.0* | 0.0 | -2.0 | -10.3 | 105.0 | 99.0 | 3.0 | 102.0
COC(=O)c1c(C)oc(C)c1S(=O)(=O)N(Cc1ccccc1)C(C)C | 129.0* | 28.0 | -32.8 | · | 134.0 | -2.0*[inhibitor] | -4.0 | 99.0
O=C(CCCN1C(=O)/C(=C\c2cccc(Br)c2)SC1=S)Nc1cccnc1 | 91.0 | -3.0 | -16.6 | 13.5 | 99.0 | · | · | ·
Cn1ccnc1CC(O)(c1ccccc1)c1ccccc1 | 108.0 | 10.0 | -2.6 | -5.6 | 113.0 | · | · | ·
CC(C)Nc1nc(NC(C)C)nc(Oc2ccc(/C=N/O)cc2)n1 | 124.0* | 7.0 | -6.9 | -3.2 | 94.0 | 92.0 | -8.0 | 94.0
COc1cc2c(cc1NC(=S)Nc1cccc(C(F)(F)F)c1)oc1ccccc12 | 102.0 | 19.0 | 2.9 | -6.9 | 153.0* | 126.0 | -7.0 | 101.0
O=C(CCN1C(=O)CSc2ccccc21)Nc1ccc(OC(F)(F)F)cc1 | · | · | · | -2.8 | · | · | · | ·
COc1ccc(-c2cc(C(=O)N/N=C(\C)c3cccnc3)c3ccccc3n2)cc1 | 105.0 | 2.0 | -27.5 | -15.4 | 102.0 | · | · | ·
CCOc1cc(CNCCO)cc(Br)c1OCc1ccc(Cl)cc1Cl | 115.0 | 51.0* | 23.9 | 8.2 | 212.0* | 204.0 | 58.0 | 110.0
Cc1cc(NC(=O)CC2CCCC2)ccc1Br | 99.0 | -5.0 | -13.7 | -15.8 | 99.0 | · | · | ·
Cc1nc2c(-c3ccc(F)cc3)c(C)nn2c(C)c1CCC(=O)Nc1ccccc1 | 81.0 | -20.0 | -5.9 | 11.5 | 83.0 | · | · | ·
O=C1CC(N2CCOCC2)C(=O)N1CCN1C(=O)CC(N2CCOCC2)C1=O (stereo unspecified) | 2.0*[inhibitor] | -16.0 | -1.3 | -2.6 | 2.0*[inhibitor] | 98.0 | -1.0 | 97.0
CCC(O)(CC)C(=O)N/N=C/c1cc(Br)cc(Br)c1O | 134.0* | 23.0 | 0.1 | -0.7 | 127.0 | 104.0 | 3.0 | 103.0
O=C(COC(=O)c1ccc(S(=O)(=O)N2CCOCC2)cc1)NC1CCCCCCC1 | 103.0 | -5.0 | -8.3 | -4.7 | 98.0 | · | · | ·
Cc1cc(Nc2cccc(C(F)(F)F)c2)n2nc(C)nc2n1 | 1.0*[inhibitor] | -65.0 | -12.8 | -2.2 | 0.0*[inhibitor] | 106.0 | 9.0 | 108.0
c1ccc2c(-c3nnc(SCc4cn5ccccc5n4)o3)c[nH]c2c1 | 96.0 | 3.0 | -6.0 | 0.0 | 96.0 | · | · | ·
CC(C)CCN(C(=O)c1cn2ccccc2n1)c1c(N)n(Cc2ccccc2)c(=O)[nH]c1=O | · | · | · | -8.9 | · | · | · | ·
COC(=O)c1cc(NC(=O)c2ccccc2)c(=O)oc1/C=C/Nc1ccc(Oc2ccccc2)cc1 | 85.0 | 734.0* | 1.4 | -45.6 | 218.0* | 87.0 | -30.0 | 73.0
CC(C)N1CCN(Cc2ccc(Sc3nncn3C)o2)CC1CCO (stereo unspecified) | 101.0 | -1.0 | -2.0 | -0.2 | 102.0 | · | · | ·
CC(C)(C)c1cnnn1-c1ccc(NC(=O)c2ccc(Br)o2)cc1 | 1.0*[inhibitor] | -41.0 | -24.6 | -6.6 | 0.0*[inhibitor] | 102.0 | -1.0 | 104.0
SMILES | MEKK3 PB1 HTS | MEKK2mut PB1 HTS | FID counter | dFosB act | MEKK2wt PB1 HTS | MEKK2wt confirm | MEKK2mut confirm | MEKK3-MEK5 inh
COc1cc(N2CCCC2)c(OC)cc1/C=C(/C#N)c1ccc(F)cc1 | 99.0 | 39.0 | 1.1 | -10.0 | 53.0*[inhibitor] | 101.0 | -6.0 | 102.0
CCN(CC)C(=O)C(=O)c1cccn1-c1cccc(OC)c1C#N | 101.0 | 6.0 | -9.1 | 0.1 | 107.0 | · | · | ·
O=S(=O)(Nc1nc2ccccc2nc1NCC1CCCO1)c1ccccc1 (stereo unspecified) | 53.0*[inhibitor] | -25.0 | -29.9 | -3.6 | 70.0 | 94.0 | -7.0 | 96.0
CCOC(=O)c1c(NC(=O)CSc2nnc3c(n2)[nH]c2ccccc23)sc2c1CCN(C)C2 | 107.0 | 15.0 | -3.1 | -8.1 | 144.0* | 137.0 | 20.0 | 102.0
CCN1CCN(c2cc(C)c3cc(NC(=O)c4ccncc4)ccc3n2)CC1 | 103.0 | 17.0 | · | 4.6 | 114.0 | · | · | ·
O=C(O)c1cccc(N2C(=O)c3cccc(Oc4ccc(Cl)cc4)c3C2=O)c1 | 131.0* | -1.0 | -30.2 | 1.8 | 101.0 | 93.0 | -6.0 | 96.0
COc1cc2c(cc1OC)C(C)N(C(=O)c1cccs1)CC2 (stereo unspecified) | 102.0 | -2.0 | -12.4 | 5.5 | 102.0 | · | · | ·
Cc1ccc(NCC(=O)N/N=C/c2ccncc2)cc1 | 137.0* | 6.0 | -6.5 | 3.4 | 127.0 | 110.0 | 8.0 | 108.0
Cc1cc(C(=O)COC(=O)Cc2n[nH]c(=O)c3ccccc23)c(C)n1-c1ccc2c(c1)OCO2 | 139.0* | 2.0 | -16.6 | -5.6 | 105.0 | 110.0 | 6.0 | 104.0
N#Cc1nc(COc2ccc(-c3ccccc3)cc2)oc1NCCCN1CCOCC1 | 107.0 | 20.0 | 18.3 | 1.8 | 140.0* | 144.0 | 31.0 | 104.0
COc1ccc(S(=O)(=O)N[C@@H](CC(C)C)C(=O)O)cc1 | 80.0*[inhibitor] | -4.0 | 5.5 | 2.0 | 87.0 | 102.0 | 2.0 | 106.0
CC(C)(C)c1ccc(CNc2ccc([N+](=O)[O-])cn2)cc1 | 145.0* | 3.0 | 6.5 | -1.1 | 118.0 | 106.0 | 1.0 | 106.0
